Assay [1] is described as follows: optical density shifts of acrAB sulA E. coli – strain DRC41, OD650, 48 h, E. coli filamentation inducer project, primary screen (AID 1152).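 Also: E. coli MC1000 strain DRC41 lacking acrAB efflux pump and sulA.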 The note with it: higher = more signal, called active from +8 up or from −8 down.
Assay [2] is described as follows: probe aLefty1 binding on compound microarray – biochemical, small-molecule microarray, 635/667 nm fluorescence, primary screen (AID 1153).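 Also: score merges spot fluorescence with signal-to-noise ratio from the scanned slide images.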 The note with it: higher = more signal.
Assay [3] can be described thus: plasmodial surface anion channel blockers, osmotic lysis – cell-based, P. falciparum Indochina, OD700, 1 h, primary screen (AID 1154). The note with it: P. falciparum Indochina infected RBC osmotic lysis, higher = more signal, called active from +8 up or from −8 down.
Assay [4] can be described thus: plasmodial surface anion channel blockers, osmotic lysis – cell-based, P. falciparum Indochina, OD700, 2 h, primary screen (AID 1155).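 Also: lysis reports solute entry through the parasite surface anion channel PSAC.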 The note with it: P. falciparum Indochina infected erythrocytes, higher = more signal, called active from +8 up or from −8 down.
Assay [5] in a line: changes in parasitized red cell lysis, either direction – P. falciparum Indochina, OD700, 3 h, PSAC antagonist project, primary screen (AID 1156). To be noted: P. falciparum-infected erythrocytes, osmotic lysis, higher = more signal, called active from +8 up or from −8 down.
Assay [6] can be described thus: plasmodial surface anion channel blockers, osmotic lysis – cell-based, P. falciparum Indochina, OD700, 18 h, primary screen (AID 1157). The note with it: P. falciparum Indochina infected erythrocytes, osmotic lysis OD700, 18 h; higher = more signal, called active from +8 up or from −8 down.
Assay [7] can be described thus: S6 kinase pathway phospho-S6 level changes – cell-based, A549, cytoblot, luminescence, serum-stimulated, primary screen (AID 1158).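 Also: serum-stimulated A549 lung adenocarcinoma cells; signal is phosphorylated S6 detected by cytoblot immunostaining with HRP secondary.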 To be noted: 5 h, higher = more signal.
Assay [8] has as its target NADPH oxidase 2 (Homo sapiens) (UniProt P04839). Nature of the assay: compounds shifting NOX2 Amplex Red fluorescence – cell-based, HEK293-NOX2, PMA-stimulated, NOX inhibitor project, primary screen (AID 1159). Also: test concentration not given here. To be noted: 45 min, higher = more signal, called active from +8 up or from −8 down.
Assay [9] has as its target NADPH oxidase 4 (Homo sapiens) (UniProt Q9NPH5). Put plainly: compounds shifting NOX4 Amplex Red fluorescence – cell-based, HEK293-NOX4, tetracycline-induced, NOX inhibitor project, primary screen (AID 1160). To be noted: HEK293-NOX4, Amplex Red H2O2 fluorescence, 45 min; higher = more signal, called active from +8 up or from −8 down.
The target of assay [10] is NADPH oxidase 5 (Homo sapiens) (UniProt Q96PH1). Nature of the assay: compounds shifting NOX5 Amplex Red fluorescence – cell-based, HEK293-NOX5, NOX inhibitor project, primary screen (AID 1161). The note with it: HEK293-NOX5, ionomycin, 45 min, higher = more signal.
NADPH oxidase 5 (Homo sapiens), sequence (Q96PH1 whole entry, looked up): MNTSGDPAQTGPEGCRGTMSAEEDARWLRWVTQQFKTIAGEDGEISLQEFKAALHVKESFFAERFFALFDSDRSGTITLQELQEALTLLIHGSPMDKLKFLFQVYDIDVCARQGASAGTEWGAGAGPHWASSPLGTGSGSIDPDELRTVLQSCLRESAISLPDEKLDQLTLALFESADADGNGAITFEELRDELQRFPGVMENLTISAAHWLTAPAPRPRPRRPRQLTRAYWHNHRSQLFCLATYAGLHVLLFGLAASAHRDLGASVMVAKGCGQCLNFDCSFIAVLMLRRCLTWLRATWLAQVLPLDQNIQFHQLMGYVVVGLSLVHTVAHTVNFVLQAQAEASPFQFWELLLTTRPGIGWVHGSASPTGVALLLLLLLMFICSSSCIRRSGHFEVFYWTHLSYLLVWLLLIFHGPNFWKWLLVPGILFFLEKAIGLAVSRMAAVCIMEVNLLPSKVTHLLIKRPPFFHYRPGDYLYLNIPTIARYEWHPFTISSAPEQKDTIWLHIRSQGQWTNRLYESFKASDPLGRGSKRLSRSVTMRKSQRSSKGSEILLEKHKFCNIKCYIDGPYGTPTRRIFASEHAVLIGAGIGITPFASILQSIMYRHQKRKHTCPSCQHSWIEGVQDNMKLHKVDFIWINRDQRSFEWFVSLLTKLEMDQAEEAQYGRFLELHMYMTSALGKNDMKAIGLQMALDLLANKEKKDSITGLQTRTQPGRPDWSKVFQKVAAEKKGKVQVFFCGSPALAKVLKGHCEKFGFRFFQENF

Activity calls are given as the source filed them.

NADPH oxidase 4 (Homo sapiens), sequence (Q9NPH5 whole entry, looked up): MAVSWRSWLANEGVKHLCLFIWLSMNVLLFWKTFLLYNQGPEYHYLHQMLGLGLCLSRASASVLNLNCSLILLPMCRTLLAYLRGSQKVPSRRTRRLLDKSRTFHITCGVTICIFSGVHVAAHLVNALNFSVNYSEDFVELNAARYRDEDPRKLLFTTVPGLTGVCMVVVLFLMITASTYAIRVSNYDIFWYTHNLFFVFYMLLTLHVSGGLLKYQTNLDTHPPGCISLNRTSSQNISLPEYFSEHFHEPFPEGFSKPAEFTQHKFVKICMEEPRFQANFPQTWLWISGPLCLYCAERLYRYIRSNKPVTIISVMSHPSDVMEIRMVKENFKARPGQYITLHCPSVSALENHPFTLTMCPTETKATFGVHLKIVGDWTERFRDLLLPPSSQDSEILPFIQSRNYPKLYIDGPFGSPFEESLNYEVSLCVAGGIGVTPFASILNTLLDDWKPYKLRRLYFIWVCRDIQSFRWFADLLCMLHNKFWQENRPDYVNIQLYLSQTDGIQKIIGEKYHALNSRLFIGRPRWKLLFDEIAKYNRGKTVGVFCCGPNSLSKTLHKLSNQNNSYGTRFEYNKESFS
NADPH oxidase 2 (Homo sapiens), sequence (P04839 whole entry, looked up): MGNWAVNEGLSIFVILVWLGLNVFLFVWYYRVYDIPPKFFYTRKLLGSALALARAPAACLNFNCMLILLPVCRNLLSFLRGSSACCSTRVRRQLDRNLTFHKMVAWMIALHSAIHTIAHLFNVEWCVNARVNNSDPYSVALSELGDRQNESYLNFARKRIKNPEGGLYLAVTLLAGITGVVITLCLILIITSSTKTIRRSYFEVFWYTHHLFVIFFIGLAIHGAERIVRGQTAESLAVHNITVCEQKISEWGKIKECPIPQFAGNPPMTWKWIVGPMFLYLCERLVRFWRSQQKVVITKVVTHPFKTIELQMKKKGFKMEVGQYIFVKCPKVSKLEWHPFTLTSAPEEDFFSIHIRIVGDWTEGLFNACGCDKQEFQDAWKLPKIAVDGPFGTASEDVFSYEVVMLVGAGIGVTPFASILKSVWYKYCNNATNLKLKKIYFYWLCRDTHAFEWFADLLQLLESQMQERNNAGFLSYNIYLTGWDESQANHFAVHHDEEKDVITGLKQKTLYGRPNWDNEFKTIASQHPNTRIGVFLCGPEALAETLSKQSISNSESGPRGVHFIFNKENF

With `Cc1ccc(S[C@]2(C(=O)NC(C)C)CC(=O)N(Cc3ccccc3)[C@@H]2c2ccc(CO)cc2)cc1`, the z-score in assay [1] was 1.33 (inactive); in [3] it was 1.66 (inactive); in assay [4], -0.709 (inactive); in assay [5], -0.379 (inactive); in assay [6] it was -0.581 (inactive); in assay [7], 1.46. Besides, the values for the z-score in assay [8], in assay [9] and in assay [10] were -0.101 (inactive), 0.0692 (inactive) and -0.771, respectively. This compound showed a composite z-score in [2] of 0.082.

In the case of `C=C(COC)/C(=C/C[C@@H](OC(C)=O)c1cccc(OCCO)c1)c1cnc2ccccc2c1`, the z-score is 0.441 (inactive) in assay [1]; 22.7 (active) in [3]; 4.9 (inactive) in assay [4]; 0.377 (inactive) in [5]; 1.58 (inactive) in assay [6]; 0.249 in assay [7]. In addition, the values for the z-score in assay [8], in [9] and in assay [10] were -1.21 (inactive), -0.77 (inactive) and -2.27, respectively. The composite z-score in assay [2] amounted to 0.106.

Turning to `CC1C2C(CCCO)=CC(C3C(=O)N(C(N)=O)C(=O)C23)N1Cc1cccc(OC(F)(F)F)c1` (stereo not given), the z-score in assay [1] is -0.114 (inactive); in assay [3], 0.376 (inactive); in [4], 0.0112 (inactive); in [5], -0.308 (inactive); in [6], 0.0624 (inactive); in [7] it was -0.207. Moreover, the z-score in assay [8] was 0.217 (inactive); in [9], 0.509 (inactive); in [10], 0.107. In addition, the composite z-score in [2] was 0.0982.

As for `C=C(CCCC)/C(=C/C[C@@H](OC(C)=O)c1ccc(OCCO)cc1)c1cc(C(=O)OC)ccc1OC`, the z-score in assay [1] is -0.195 (inactive); in assay [3] it was 23.7 (active); in assay [4], 6.34 (inactive); in assay [5] it was 1.86 (inactive); in [6], 1.19 (inactive); in [7] it was -0.265. Also, the z-score in [8] was -0.958 (inactive); in assay [9], -1.43 (inactive); in assay [10] it was -1.98. In addition, the composite z-score in [2] was -0.0518.

On to `COCCOC(=O)N1C(=O)[C@@]2(c3cc(C#CCNC(N)=O)ccc31)[C@H](C(=O)Nc1nc3ccccc3s1)[C@H]1C(=O)O[C@H](c3ccccc3)[C@H](c3ccccc3)N1[C@@H]2c1ccc(O)cc1`, for which the z-score in [1] was -0.614 (inactive); in [3] it was 1.1 (inactive); in assay [4], 0.476 (inactive); in assay [5] it was -0.385 (inactive); in [6], 1.05 (inactive); in assay [7], 0.637. Also, the z-score in assay [8] is 0.95 (inactive); in [9], -1.12 (inactive); in assay [10] it was 0.142. The compound also displayed a composite z-score in assay [2] of 0.317.

Regarding `C=C(COC)C(=O)CC[C@H](OC(C)=O)c1ccccc1OCCO`, the z-score in [1] was 0.618 (inactive); in assay [3], 1.91 (inactive); in assay [4] it was -0.291 (inactive); in assay [5] it was 0.537 (inactive); in assay [6], -1.49 (inactive); in assay [7] it was 1.2. Also, the values for the z-score in [8], in assay [9] and in assay [10] were -1.57 (inactive), 0.456 (inactive) and -1.41, respectively. Further, in assay [2], the composite z-score was -0.176.

For the compound `O=C1c2ccccc2[C@@]2(Cc3ccccc3N(CC(F)(F)F)C2=O)[C@H](c2ccc(CO)cc2)N1Cc1ccccc1`, the z-score in [1] was -0.98 (inactive); in assay [3], -0.0567 (inactive); in assay [4], -0.992 (inactive); in assay [5], 0.11 (inactive); in [6] it was -1.93 (inactive); in assay [7], 2.33. Also, the z-score is -2.06 (inactive) in [8], -2.39 (inactive) in [9] and -2.36 in assay [10]. In addition, in assay [2], the composite z-score is -0.0626.

Take `COC(=O)c1c2oc(c1C(=O)OC)C(=O)N[C@H](Cc1ccccc1)Cn1cc(nn1)C1(CCCCC1)NC(=O)N[C@H](CO)CC2`: the z-score in assay [1] was 2.53 (inactive); in assay [3], 0.96 (inactive); in [4] it was 0.166 (inactive); in assay [5], 0.789 (inactive); in assay [6] it was 0.286 (inactive); in [7], 0.274. Besides, the z-score in [8] was -0.0295 (inactive); in assay [9], 1.77 (inactive); in assay [10], 0.431. This compound also had a composite z-score in assay [2] of -0.104.

For `O=C1C2C=CC(C(O)C3CCCCC3)N(Nc3ccccc3F)C2C(=O)N1c1ccccc1` (stereo not given), the z-score was 0.128 (inactive) in assay [1]; 1.11 (inactive) in assay [3]; 0.304 (inactive) in assay [4]; 2.77 (inactive) in assay [5]; -0.743 (inactive) in [6]; 2.15 in [7]. In addition, the figures for the z-score in assay [8], in assay [9] and in assay [10] were -2.64 (inactive), -4.15 (inactive) and -4.19, respectively. The compound also yielded a composite z-score in assay [2] of 0.483.

For `CC(C)C[C@H]1NC(=O)CNC(=O)[C@@]23C(=O)N[C@@H](Cc4ccccc4)C2[C@H](C)[C@@]2(C)O[C@H]2C3/C=C/C/C=C\CNC1=O` (stereo not given in full), the z-score in assay [1] was -0.592 (inactive); in assay [3], 0.392 (inactive); in assay [4], 0.41 (inactive); in assay [5], -0.352 (inactive); in assay [6] it was -0.0621 (inactive); in assay [7], 0.662. Moreover, the z-score in [8] was 0.429 (inactive); in assay [9], 1.21 (inactive); in assay [10], -0.495. In [2], this compound gave a composite z-score of -0.103.

Take `[N-]=[N+]=Nc1ccccc1C[C@]1(C(=O)N2CCCCC2)N=C(c2ccc(OCCCO)cc2)O[C@H]1c1ccccc1`: the z-score was 0.699 (inactive) in assay [1]; 18 (active) in assay [3]; 4.52 (inactive) in assay [4]; 3.48 (inactive) in [5]; 1.87 (inactive) in assay [6]; -0.0985 in [7]. Also, the z-score in [8] is -1.76 (inactive); in [9], -0.593 (inactive); in [10] it was -1.68. This compound gave a composite z-score in [2] of 0.179.

For `CN1C(=O)C2C(C1=O)C1C=C(CCCO)C2C(C2CC2)N1C` (stereo not given), the z-score in assay [1] is 0.667 (inactive); in [3] it was -0.452 (inactive); in assay [4] it was -0.72 (inactive); in assay [5], 0.139 (inactive); in assay [6], -1.17 (inactive); in [7] it was 1.82. Also, the z-score in assay [8] was -0.0367 (inactive); in assay [9] it was -0.274 (inactive); in [10], 0.53. Besides, the composite z-score in [2] was -0.0683.

On to `COc1ccc([Si](C)(C)[C@@H]2[C@@H](CC(=O)N3Cc4ccccc4C[C@H]3CO)O[C@]3(C(=O)N(Cc4ccc(I)cc4)c4ccccc43)[C@H]2C)cc1`, for which the z-score in [1] is 1.35 (inactive); in assay [3], 4.93 (inactive); in assay [4], 1.98 (inactive); in [5] it was 2.47 (inactive); in assay [6], 1.21 (inactive); in assay [7], 0.192. In addition, the values for the z-score in assay [8], in [9] and in assay [10] were 1.19 (inactive), 1.15 (inactive) and 0.652, respectively. Besides, the composite z-score in assay [2] worked out at 0.0063.

As to `COC(=O)c1ccc(OC)c(/C=C\CC(OC(=O)c2ccncc2)c2ccccc2)c1` (stereo not given), the z-score in assay [1] is 2.32 (inactive); in assay [3], 20.4 (active); in [4], 3.1 (inactive); in assay [5], 0.543 (inactive); in assay [6] it was -1.02 (inactive); in assay [7], 1.93. Moreover, the figures for the z-score in assay [8], in assay [9] and in [10] were -0.552 (inactive), 0.529 (inactive) and -0.408, respectively. The compound also registered a composite z-score in assay [2] of -0.206.

Values taken from PubChem BioAssay.
